Experiment [1] can be described thus: circadian clock period modulators, cell-based, LOPAC library, luminescence reporter (AID 2774).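 Further: values are relative to mean of DMSO wells on each plate.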 The note with it: circadian reporter cells, at 7 µM, actives lie on both sides.
Experiment [2] relates to Hepatitis C virus NS3 helicase. Briefly: HCV NS3 helicase inhibitors, primary screen, biochemical, fluorescence polarization, LOPAC1280 library (AID 687035; in the data active means inhibition above about 37%). The note with it: Purified HCV NS3 helicase, Cy5-dT15 ssDNA binding fluorescence polarization; stronger effect = higher value; concentration not given here.
The nature of experiment [3]: Cy5 fluorescence quenching or enhancement artefacts, artefact control for HCV NS3 helicase inhibitor project, biochemical, LOPAC1280 (AID 687037). As to conditions: Cy5-DNA-NS3h complex fluorescence interference counterscreen. In general terms: A counterscreen serves to expose hits that act by an unwanted route or on another target.
For experiment [4], the system named is Aerobactin synthetase IucA (Klebsiella pneumoniae). Briefly: IucA aerobactin synthetase inhibitors, biochemical, Tocris library, absorbance (AID 1345561).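 Further: 100% = enzyme without compound and 0% = no enzyme.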 As to conditions: purified IucA enzyme assay, absorbance (OD) read-out; stronger effect = lower value;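 tested at 8 µM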.
Experiment [5] concerns Aerobactin synthetase IucA (Klebsiella pneumoniae, hypervirulent). Briefly: IucA enzyme inhibition, biochemical, LOPAC library, absorbance readout (AID 1346212).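 Further: 100% = no compound wells and 0% = no enzyme wells.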 The note with it: IucA enzyme assay, absorbance (OD) readout; stronger effect = lower value;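 tested at 8 µM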.
A short description of experiment [6]: growth inhibition of DIPG glioma cells, dose response, cell-based, SU-DIPG-XVII, MIPE5.0, CellTiter-Glo, qHTS (AID 1347060; cut-off not given, nearly all actives have AC50 up to about 26 µM). The note with it: SU-DIPG-XVII viability, CellTiter-Glo ATP luminescence. Background: Cellular ATP, detected with luciferase, serves as a proxy for viable cell number.
A short description of experiment [7]: growth inhibition of DIPG glioma cells, dose response, cell-based, SU-DIPG-XIII, MIPE4.0, CellTiter-Glo, qHTS (AID 1347061; cut-off not given, nearly all actives have AC50 up to about 37 µM;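 further: cells exposed to compound for 48 hours before readout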). The note with it: SU-DIPG-XIII viability, CellTiter-Glo ATP luminescence.
Experiment [8] is described as follows: growth inhibition of DIPG glioma cells, dose response, cell-based, JHH-DIPG-1, MIPE4.0, CellTiter-Glo, qHTS (AID 1347062; cut-off not given, nearly all actives have AC50 up to about 27 µM;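 on AC50: cells exposed to compound for two days before readout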). The note with it: JHH-DIPG-1 viability, CellTiter-Glo ATP luminescence.
The nature of experiment [9]: growth inhibition of DIPG glioma cells, dose response, cell-based, SU-DIPG-IV, MIPE4.0, CellTiter-Glo, qHTS (AID 1347063; cut-off not given, nearly all actives have AC50 up to about 30 µM;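 further: compound exposure lasted 48 hours before the viability readout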). The note with it: SU-DIPG-IV viability, CellTiter-Glo ATP luminescence.
A short description of experiment [10]: viability loss in pontine glioma line – cell-based, SU-DIPG-XXV, MIPE5.0, CellTiter-Glo, qHTS, dose response (AID 1347065; cut-off not given, nearly all actives have AC50 up to about 26 µM;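 further: cells exposed to compound for 48 hours before ATP readout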). The note with it: CellTiter-Glo ATP luminescence.
A short description of experiment [11]: SU-DIPG-VI glioma cell viability, MIPE4.0 library, CellTiter-Glo luminescence, qHTS (AID 1347066; cut-off not given, nearly all actives have AC50 up to about 30 µM;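 further: cells exposed to compound for 48 hours before readout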). As to conditions: CellTiter-Glo ATP luminescence.
A short description of experiment [12]: JHH-DIPG-1 glioma cell viability, MIPE5.0 library, CellTiter-Glo luminescence, qHTS (AID 1347067; cut-off not given, nearly all actives have AC50 up to about 26 µM;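 further: cells exposed to compound for 48 hours before readout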). The note with it: JHH-DIPG-1 glioma viability, CellTiter-Glo ATP luminescence.
The nature of experiment [13]: sensitizers of A549 cells to miR-34 induction, primary screen, imaging, A549 dox-inducible miR-34, nuclei and caspase counts (AID 1347080;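 active means compounds whose cell count with miR-34 switched on is under 0.7 times the count with it off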). The note with it: A549 miR-34 inducible, Hoechst nuclei count, 48 h.
The nature of experiment [14]: viability rescue of complex I mutant cybrids, primary screen, cell-based, galactose medium, ATP luminescence (AID 1645843;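 active means z-score of at least 1.8 in each of two replicates, scored against plate mean and spread of sample wells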;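 further: positive z means more ATP and so rescue of galactose-driven cybrid death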). The note with it: complex I mutant cybrid cells, 72 h, stronger effect = higher value.
Experiment [15] can be described thus: phospholipid biosynthesis inhibitors in animal cells, primary screen, cell-based, LOPAC library, screen 4 (AID 1347384). The note with it: phospholipid biosynthesis inhibition screen, at 10 µM.
The nature of experiment [16]: hESC survival regulators, cell-based (AID 493140).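 Further: cells exposed to compounds for four days before counting.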 The note with it: human embryonic stem cell survival screen; stronger effect = higher value.
Experiment [17] can be described thus: liver-stage malaria parasite growth inhibition, primary screen, cell-based, HepG2, luciferase luminescence, HepG2 viability (AID 624349; in the data active means parasite load remaining mostly below about 12%, no sharp cut-off; inactive means mostly above about 10%;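 further: 100% = mean of DMSO negative control wells on the same plate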). The note with it: P. berghei liver stage in HepG2, luciferase luminescence, concentration not given here; parasite load remaining: stronger effect = lower value; viability: measured here: HepG2 viability without parasites.
The nature of experiment [18]: differential killing of epithelial or mesenchymal cells, primary screen, imaging, PC-3E GFP, TEM4-18 mCherry, co-culture (AID 1345086;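 active means compounds killing one labelled cell type while sparing the other, by normalised counts and ratio limits, not self-fluorescent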;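 on all read-outs here: cells exposed to compound for 72 h before imaging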;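 on red/green cell ratio (normalised): normalised mesenchymal count divided by normalised epithelial count so high means epithelial killing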). The note with it: imaging cell counts, at 1 µM; for red/green cell ratio (normalised): actives lie on both sides.
For experiment [19], the target named is NAD(+) hydrolase SARM1 (Homo sapiens) (UniProt Q6SZW1). As to the kind of experiment: SARM1 TIR NADase inhibitors, cell lysate, NAD-Glo luminescence (AID 1508614;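 active means compound whose remaining NAD level is above about 45 nM, limit read from the data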). The note with it: SAM-TIR HEK293T lysate NADase, at 1 µM, stronger effect = higher value.
NAD(+) hydrolase SARM1 (Homo sapiens), sequence (Q6SZW1 whole entry, looked up): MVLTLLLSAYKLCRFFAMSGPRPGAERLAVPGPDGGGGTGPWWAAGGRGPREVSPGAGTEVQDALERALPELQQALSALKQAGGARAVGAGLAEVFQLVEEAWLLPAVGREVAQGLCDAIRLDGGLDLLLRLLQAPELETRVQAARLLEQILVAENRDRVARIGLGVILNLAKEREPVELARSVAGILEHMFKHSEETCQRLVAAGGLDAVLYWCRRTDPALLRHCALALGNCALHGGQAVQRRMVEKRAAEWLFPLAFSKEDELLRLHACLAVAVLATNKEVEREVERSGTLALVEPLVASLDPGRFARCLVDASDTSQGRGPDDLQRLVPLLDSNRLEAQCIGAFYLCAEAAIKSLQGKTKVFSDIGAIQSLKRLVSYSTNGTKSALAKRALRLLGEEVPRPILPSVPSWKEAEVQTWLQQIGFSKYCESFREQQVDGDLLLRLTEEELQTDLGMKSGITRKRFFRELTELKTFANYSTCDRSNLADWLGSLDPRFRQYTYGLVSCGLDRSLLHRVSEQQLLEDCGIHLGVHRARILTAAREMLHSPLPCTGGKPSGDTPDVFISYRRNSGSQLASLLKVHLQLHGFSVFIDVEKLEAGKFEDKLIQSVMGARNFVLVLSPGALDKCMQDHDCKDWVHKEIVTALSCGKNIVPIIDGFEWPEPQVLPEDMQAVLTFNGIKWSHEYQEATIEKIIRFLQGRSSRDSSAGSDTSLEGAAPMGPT
The nature of experiment [20]: suppressors of polyQ aggregation in yeast, 75Q-TubU reporter (AID 1593). As to conditions: Yeast 75Q polyglutamine aggregation reporter.
Experiment [21] is described as follows: rescue of polyQ-huntingtin neuronal dysfunction in worms, whole organism, C. elegans mechanosensory neurons, N-terminal huntingtin (AID 1599). The note with it: touch response, stronger effect = higher value.
Experiment [22] is described as follows: inhibitors of mitochondrial cytochrome c release, biochemical, purified mitochondria (AID 1603).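 Further: mouse liver mitochondria challenged with calcium chloride; signal normalized to the plate average as 100%.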 The note with it: stronger effect = lower value.
Experiment [23] in a line: inhibitors of polyQ protein aggregation (AID 1604). As to conditions: polyglutamine-induced protein aggregation inhibition assay; stronger effect = higher value; tested at 2.5 µM.
Experiment [24] is described as follows: enhancers of glutamate uptake in motor neurons, MN-1 cell line (AID 1612).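 Further: tested at 1 µM final; 0% = mean of DMSO vehicle wells on each plate; positive means more glutamate uptake than control and negative means less.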 As to conditions: MN-1 motor neuron cells, stronger effect = higher value.
Experiment [25] can be described thus: reducers of polyQ inclusions in PC12 cells, cell-based, NGF-treated PC12, GFPQ80 (AID 1614).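 Further: lower means fewer inclusions and 0 means no inclusions at all.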 As to conditions: PC12 NGF-treated GFP-polyQ80 inclusion reduction.
Experiment [26] can be described thus: suppressors of polyglutamine aggregation in yeast, 75Q-TubH (AID 1616). As to conditions: S. cerevisiae 75Q-TubH polyglutamine aggregation suppression; stronger effect = higher value.
[27] abbreviates: measured here: relative caspase fold change +Dox/-Dox.
Setting [28] is: measured here: total cells with miR-34 induction, stronger effect = lower value.
Where [29] appears, read: measured here: total cells without miR-34 induction.
Setting [30] is: measured here: epithelial PC-3E GFP cell survival.
[31] abbreviates: measured here: mesenchymal TEM4-18 mCherry cell survival.

Where “and” joins values, the source holds several entries; their conditions need not be identical. Equal values may be shown once. Inconclusive results are not listed. For part of these data: Measured potencies and affinities stand elsewhere. Calls of active or inactive are those of the source. Unless noted, how the calls were made is not given here.

Consider `CCCN1CCO[C@@H]2c3cc(O)ccc3OC[C@H]21`, for which the period change in experiment [1] was -0.065 hour (inactive) and 0.1 hour (inactive). Besides, in experiment [2], the inhibition was -4% (inactive) and -2% (inactive). In addition, the fluorescence ratio (interference) in experiment [3] was 1 (inactive). Further, the remaining activity in experiment [4] is 109% (inactive); in experiment [5], 102% (inactive). The outcome in experiment [6], in [7], in [8], in [9], in experiment [10] and in experiment [11] was inactive. Also, the outcome in [12] was inactive. Further, the fold change in experiment [13] (stronger effect = lower value) was 0.978 (inactive) and 0.932 (inactive); in experiment [13] (setting [27]) it was 1.67 and 0.977. The cell count in experiment [13] (setting [28]) was 9750 and 8460; in experiment [13] (setting [29]), 9980 and 9070. In addition, the z-score in experiment [14] was 0.53 (inactive) and -0.06 (inactive).
For the molecule `c1ccc(CCCN2CCN(CCOC(c3ccccc3)c3ccccc3)CC2)cc1`, the period change in experiment [1] is -0.025 h (inactive). In [2], the inhibition was 0% (inactive). Moreover, the fluorescence ratio (interference) in experiment [3] is 1 (inactive). In addition, the remaining activity in experiment [4] was 117% (inactive); in experiment [5], 104% (inactive). In addition, the AC50 in experiment [8] was 20.9 µM (active); in experiment [9], 23.5 µM (active). Further, the fold change was 1.21 (inactive) and 0.966 (inactive) in experiment [13] (stronger effect = lower value); 1.16 and 0.645 in experiment [13] (setting [27]). For the same molecule, the cell count in experiment [13] (setting [28]) was 3120 and 2750; in experiment [13] (setting [29]), 2580 and 2850. Also, the molecule was called inactive in experiment [15]. Moreover, the z-score in experiment [14] was -1.04 (inactive) and -1.21 (inactive).
In the case of `CCOC(=O)c1ncn2c1[C@@H]1CCCN1C(=O)c1cc(OC)ccc1-2`, the period change in experiment [1] was -0.11 h (inactive). For the same molecule, in experiment [2], the inhibition is 0% (inactive). Besides, the fluorescence ratio (interference) in experiment [3] was 1 (inactive). In addition, the remaining activity was 125% (inactive) in [4] and 110% (inactive) in experiment [5]. In addition, the fold change was 1.04 (inactive) and 0.964 (inactive) in experiment [13] (stronger effect = lower value); 0.593 and 0.443 in experiment [13] (setting [27]). For the same molecule, the cell count was 9220 and 8750 in experiment [13] (setting [28]); 8880 and 9080 in experiment [13] (setting [29]). The call in [15] was inactive. Moreover, the z-score in [14] is 0.505 (inactive) and 0.115 (inactive).
Take `Cc1[nH]c2ccc(O)cc2c1CCN`: the period change in experiment [1] is 0.13 h (inactive). The inhibition in [2] was -6% (inactive). Also, the fluorescence ratio (interference) in experiment [3] was 0.9 (inactive). For the same molecule, the remaining activity was 104% (inactive) in experiment [4] and 118% (inactive) in experiment [5]. Also, the fold change is 1.04 (inactive) and 1.02 (inactive) in [13] (stronger effect = lower value); 0.914 and 0.703 in experiment [13] (setting [27]). The cell count is 10800 and 9460 in [13] (setting [28]); 10400 and 9310 in experiment [13] (setting [29]). Moreover, the call in [15] was inactive. In experiment [14], the z-score is 0.345 (inactive) and -0.12 (inactive).
Turning to `CCNC1(c2cccs2)CCCCC1=O` (stereo not given), in experiment [16], the survival is 13.6 (inactive). In [17], the parasite load remaining is 136% (inactive). This molecule also returned a viability in experiment [17] of 77%. Moreover, the red/green cell ratio (normalised) in experiment [18] is 0.77 (inactive). The normalised cell number turned out to be 1.37 in [18] (setting [30]) and 1.05 in experiment [18] (setting [31]). Also, the fold change is 0.914 (inactive) in experiment [13] (stronger effect = lower value) and 0.59 in experiment [13] (setting [27]). Also, the results for the cell count in [13] (setting [28]) and in experiment [13] (setting [29]) were 8750 and 9570, respectively. Also, in experiment [19], the remaining NAD was 10 nM (inactive).
Consider `CO[C@H]1[C@H](O)[C@@H](O[C@H]2CC[C@]3(C=O)C4CC[C@]5(C)[C@@H](C6=CC(=O)OC6)CC[C@]5(O)C4CC[C@@H]3C2)O[C@@H](C)[C@@H]1O` (stereo not given in full), for which the score in experiment [20] was determined as 1.12. In experiment [21], this molecule showed a rescue above control of -6.49. Besides, the cytochrome c release ratio in experiment [22] turned out to be 1.41. The molecule further showed an inhibition of aggregation in experiment [23] of 0%. Moreover, in experiment [24], the glutamate uptake change was 3.74%. For the same molecule, the inclusion score in experiment [25] is 0.5. For the same molecule, the aggregation suppression score in experiment [26] amounted to 1.22. In [17], the parasite load remaining is 56.4% (inactive) and the viability is 41.4%. In [18], the red/green cell ratio (normalised) is 0.18 (inactive). The normalised cell number in experiment [18] (setting [30]) turned out to be 0.18. This molecule came in with a normalised cell number in experiment [18] (setting [31]) of 0.03.

As usually defined, the inhibition is the relative decrease from the control value, in per cent. As a reminder, the remaining activity is the signal under treatment as a percentage of the control signal. The AC50 is the midpoint of the concentration-response curve, whichever way the signal moves. A word on the viability: it is a per cent measure of how many cells are alive, often set against a control.

Source of the values: PubChem BioAssay.
